Measurements as given in PubChem BioAssay AID588689 (Southern Research Specialized Biocontainment Screening …, 2011).
About 1,000 (0.29%) of roughly 340,000 compounds were called active. Rule as the data show it: inconclusive = inhibition above about 29% without an active follow-up result; inactive = below that. A selection follows. Measured potencies and affinities stand elsewhere.

Target: Genome polyprotein (Dengue virus type 2 (strain 16681-PDK53)) (UniProt P29991)
Assay: Dengue-2 NS5 methyltransferase inhibitors, primary screen, biochemical, confirmation dose response (AID 588689)
Details: Dengue-2 NS5 methyltransferase capping enzyme assay, at 25 µM, stronger effect = higher value
[1] = measured here: pilot screen replicate inhibition

Sequence of Genome polyprotein (Dengue virus type 2 (strain 16681-PDK53)) (P29991 whole entry, looked up): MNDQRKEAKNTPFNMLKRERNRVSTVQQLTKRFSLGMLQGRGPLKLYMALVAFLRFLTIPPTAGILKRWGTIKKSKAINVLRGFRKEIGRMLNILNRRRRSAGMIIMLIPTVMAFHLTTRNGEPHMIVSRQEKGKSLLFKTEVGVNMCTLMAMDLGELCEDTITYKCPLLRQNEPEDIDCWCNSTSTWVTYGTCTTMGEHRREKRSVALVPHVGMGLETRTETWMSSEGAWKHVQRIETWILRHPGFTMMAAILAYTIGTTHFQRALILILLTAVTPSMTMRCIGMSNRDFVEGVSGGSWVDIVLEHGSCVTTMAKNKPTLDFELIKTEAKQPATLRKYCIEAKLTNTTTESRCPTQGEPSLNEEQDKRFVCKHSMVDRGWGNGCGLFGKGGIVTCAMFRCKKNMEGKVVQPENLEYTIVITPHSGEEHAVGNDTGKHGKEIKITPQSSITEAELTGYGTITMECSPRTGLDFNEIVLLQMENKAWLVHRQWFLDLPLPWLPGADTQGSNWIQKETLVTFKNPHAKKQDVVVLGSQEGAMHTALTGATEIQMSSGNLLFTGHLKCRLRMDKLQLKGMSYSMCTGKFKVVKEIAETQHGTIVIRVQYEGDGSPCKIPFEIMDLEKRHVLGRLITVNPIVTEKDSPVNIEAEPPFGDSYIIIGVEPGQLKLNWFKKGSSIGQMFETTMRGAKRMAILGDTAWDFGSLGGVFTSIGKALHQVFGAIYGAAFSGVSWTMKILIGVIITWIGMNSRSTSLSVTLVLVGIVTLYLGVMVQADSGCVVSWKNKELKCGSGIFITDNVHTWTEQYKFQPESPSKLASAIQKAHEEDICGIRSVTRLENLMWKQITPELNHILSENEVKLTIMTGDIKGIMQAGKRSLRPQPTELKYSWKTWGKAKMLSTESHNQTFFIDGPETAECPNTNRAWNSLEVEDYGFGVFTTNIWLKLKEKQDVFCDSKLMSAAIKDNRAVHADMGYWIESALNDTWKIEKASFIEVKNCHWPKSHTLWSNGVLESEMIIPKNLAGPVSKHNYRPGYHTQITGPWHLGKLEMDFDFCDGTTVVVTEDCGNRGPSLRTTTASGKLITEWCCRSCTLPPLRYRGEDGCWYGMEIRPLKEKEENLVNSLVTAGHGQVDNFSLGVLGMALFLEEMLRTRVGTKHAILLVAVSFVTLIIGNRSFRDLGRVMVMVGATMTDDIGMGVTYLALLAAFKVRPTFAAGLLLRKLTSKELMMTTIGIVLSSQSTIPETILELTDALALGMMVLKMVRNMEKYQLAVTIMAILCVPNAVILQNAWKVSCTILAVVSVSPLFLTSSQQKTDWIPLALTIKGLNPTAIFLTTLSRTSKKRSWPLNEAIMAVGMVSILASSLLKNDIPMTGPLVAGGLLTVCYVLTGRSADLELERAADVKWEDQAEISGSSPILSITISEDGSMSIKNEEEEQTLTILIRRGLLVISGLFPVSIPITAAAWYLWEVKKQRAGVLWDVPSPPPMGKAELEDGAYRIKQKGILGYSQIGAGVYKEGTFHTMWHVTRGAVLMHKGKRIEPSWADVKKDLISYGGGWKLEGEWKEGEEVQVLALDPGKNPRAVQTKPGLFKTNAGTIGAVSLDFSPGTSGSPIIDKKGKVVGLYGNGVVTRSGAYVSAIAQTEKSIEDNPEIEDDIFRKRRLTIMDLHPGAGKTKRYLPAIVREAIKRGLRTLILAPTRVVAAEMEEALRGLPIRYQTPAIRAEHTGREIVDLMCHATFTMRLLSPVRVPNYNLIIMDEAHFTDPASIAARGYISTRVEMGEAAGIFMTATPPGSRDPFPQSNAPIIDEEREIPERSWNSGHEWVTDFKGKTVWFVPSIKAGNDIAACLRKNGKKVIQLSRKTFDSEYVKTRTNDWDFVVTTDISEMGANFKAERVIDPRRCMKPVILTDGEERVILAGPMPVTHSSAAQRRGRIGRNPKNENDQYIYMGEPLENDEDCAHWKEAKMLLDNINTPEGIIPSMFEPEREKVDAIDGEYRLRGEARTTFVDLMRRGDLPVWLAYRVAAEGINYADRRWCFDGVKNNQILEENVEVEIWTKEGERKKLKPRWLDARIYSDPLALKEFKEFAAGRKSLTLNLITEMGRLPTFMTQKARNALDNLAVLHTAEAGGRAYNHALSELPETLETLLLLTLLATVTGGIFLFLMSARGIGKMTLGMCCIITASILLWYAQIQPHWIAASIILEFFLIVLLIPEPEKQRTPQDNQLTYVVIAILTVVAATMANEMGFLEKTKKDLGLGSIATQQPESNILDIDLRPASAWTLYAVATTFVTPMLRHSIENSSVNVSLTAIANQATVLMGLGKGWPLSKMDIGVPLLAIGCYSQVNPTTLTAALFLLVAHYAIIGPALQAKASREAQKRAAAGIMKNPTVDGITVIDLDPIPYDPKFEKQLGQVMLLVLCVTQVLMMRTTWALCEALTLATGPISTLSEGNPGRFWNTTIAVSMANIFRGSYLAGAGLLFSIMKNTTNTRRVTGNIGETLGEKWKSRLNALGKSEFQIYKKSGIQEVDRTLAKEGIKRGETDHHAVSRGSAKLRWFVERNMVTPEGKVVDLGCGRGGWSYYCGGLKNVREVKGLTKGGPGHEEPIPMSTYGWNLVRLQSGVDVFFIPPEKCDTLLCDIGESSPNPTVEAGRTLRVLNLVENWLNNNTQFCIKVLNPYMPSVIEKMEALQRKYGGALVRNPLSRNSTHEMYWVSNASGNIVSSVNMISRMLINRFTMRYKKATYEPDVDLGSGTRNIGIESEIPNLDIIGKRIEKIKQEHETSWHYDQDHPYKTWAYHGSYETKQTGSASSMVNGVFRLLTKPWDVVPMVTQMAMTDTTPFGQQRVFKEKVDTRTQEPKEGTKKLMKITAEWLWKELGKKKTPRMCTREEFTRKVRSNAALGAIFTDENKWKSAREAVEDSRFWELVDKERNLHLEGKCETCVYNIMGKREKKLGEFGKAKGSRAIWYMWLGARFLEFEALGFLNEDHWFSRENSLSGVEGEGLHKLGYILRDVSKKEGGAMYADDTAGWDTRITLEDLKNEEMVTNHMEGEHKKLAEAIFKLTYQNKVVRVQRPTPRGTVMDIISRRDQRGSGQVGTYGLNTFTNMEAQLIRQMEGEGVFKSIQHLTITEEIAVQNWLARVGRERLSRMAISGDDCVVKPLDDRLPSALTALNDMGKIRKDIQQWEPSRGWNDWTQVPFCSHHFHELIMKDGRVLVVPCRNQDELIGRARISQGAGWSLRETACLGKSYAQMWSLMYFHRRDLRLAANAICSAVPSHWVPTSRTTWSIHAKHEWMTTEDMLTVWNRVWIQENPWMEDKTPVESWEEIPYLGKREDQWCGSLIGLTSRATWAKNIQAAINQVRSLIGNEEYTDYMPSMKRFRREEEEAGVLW

SMILES | inhibition | inhibition [1] [%]
O=C(C[n+]1ccc(C(=O)c2ccccc2)cc1)Nc1ccccc1OC(F)F | -15.9% (inactive) | –
O=P(C(=S)Nc1ccccc1Cl)(c1ccccc1)c1ccccc1 | -1.15% (inactive) | –
Cc1ccc(NC(=O)c2ccccc2NS(=O)(=O)c2ccc(Cl)s2)cc1 | -0.66% (inactive) | –
O=C(Nc1ccccc1)c1ccccc1NS(=O)(=O)c1ccc(Cl)s1 | 10.3% (inactive) | –
COC(=O)[C@]1(C)N[C@H](CN(C)S(=O)(=O)c2ccc(OC)cc2)[C@@H]2C(=O)N(C)C(=O)[C@@H]21 | -4.63% (inactive) | -0.915
Cc1ccc(S(=O)(=O)N2CCOCC2)cc1C(=O)NC1CCCC(C)C1C (centres undefined) | 1.47% (inactive) | –
CCCC1=C([O-])C2N=CC=CC2=[N+](c2ccccn2)C1=O (centres undefined) | -1.93% (inactive) | –
COC(=O)C1OC2(OC1C(=O)OC)c1ccccc1-c1ccccc12 (centres undefined) | -6.04% (inactive) | –
O=C1c2ccccc2C(O)N1c1ccc(Cl)cc1 (centres undefined) | -2.08% (inactive) | –
CC(C)(Oc1ccc(Cl)cc1)C(=O)NC1CCSC1=O (centres undefined) | -4.81% (inactive) | –
CCOC(=O)N1CCC(NC(=S)Nc2ccc3nc(N4CCN(CC)CC4)cc(C)c3c2)CC1 | -6.96% (inactive) | –
COc1ccc(-c2cc(C(=O)NCCN3CCOCC3)c3ccccc3n2)c(OC)c1 | -2.05% (inactive) | –
Cc1cccc(N(CC(=O)O)CC(=O)O)c1 | 0.96% (inactive) | –
CSC(=CC(=O)c1ccccc1)SC | -2.05% (inactive) | –
COc1cccc(C(=O)C(C#N)=C(SC)SC)c1 | 12.4% (inactive) | –
Cc1c(C(=O)Nc2cccc([N+](=O)[O-])c2)sc2ncn(CC(=O)N3CCOCC3)c(=O)c12 | -4.39% (inactive) | –
Cc1nc2ccc(Br)cc2c(-c2ccccc2)c1C(=O)O | 1.96% (inactive) | –
Cc1cccc(Nc2nnc(SCC(=O)NC3CCCc4ccccc43)s2)c1C (centres undefined) | -1.45% (inactive) | –
CSc1ccc(-c2sc(Nc3ccccc3)n[n+]2-c2ccccc2)cc1 | -11.6% (inactive) | –
CC(=O)Nc1ccc(-c2sc(Nc3cccc4ccccc34)n[n+]2-c2ccccc2)cc1 | -7.03% (inactive) | –
CCOC(=O)c1cnc2c(C)c(Cl)ccc2c1N1CCN(CC)CC1 | -10.3% (inactive) | –

SMILES | inhibition | inhibition [1] [%]
Cc1[nH]c2ccccc2c1-c1nc2ccccc2[nH]c1=O | -8.14% (inactive) | –
Cc1[nH]c2ccccc2c1-c1nc2ccccc2[nH]1 | -3.22% (inactive) | –
COc1ccc(S(=O)(=O)NC2CCCC2)cc1C(N)=O | -1.94% (inactive) | –
[O-][n+]1c2ccccc2[n+]([O-])c2cc(O)ccc21 | 37.8% (inactive) | –
O=c1cc(O)c2ccc(O)cc2o1 | 0% (inactive) | –
COc1ccc(C(=O)OCCNC(=O)c2ccncc2)cc1OC | -5.77% (inactive) | –
CCOC(=O)c1ccccc1NC(=O)c1n[nH]c(=O)c2ccccc12 | 0% (inactive) | –
COc1cccc(N2CCN(C(=O)c3c(C)nn(-c4ccccc4)c3C)CC2)c1 | -1.48% (inactive) | –
COc1ccc(C(=O)NC2CCCc3c2cnn3-c2ccc(C)c(C)c2)c(OC)c1OC (centres undefined) | -2.67% (inactive) | –
CC1=NN(c2ccccc2)C(=O)C1C(=S)SC1CC(=O)NC1=O (centres undefined) | 26.3% (inactive) | –
O=C1CC(Sc2ncccc2C(=O)O)C(=O)N1 (centres undefined) | 6.1% (inactive) | –
O=C(COC(=O)c1ccc(Br)o1)NC1CCCc2ccccc21 (centres undefined) | -3.71% (inactive) | –
CC(C)NS(=O)(=O)c1ccc(OCC(=O)NCc2ccco2)cc1 | -2.21% (inactive) | –
Cc1nc2ccc([N+](=O)[O-])cc2nc1C | -4.51% (inactive) | –
O=c1c2c([N+](=O)[O-])cc([N+](=O)[O-])cc2nc2ccccn12 | 0% (inactive) | –
O=[N+]([O-])c1cnc2ccccc2c1 | 3.89% (inactive) | –
Cc1ccc2nc(C)c(C(=O)N/N=C/c3ccccc3[N+](=O)[O-])cc2c1 | -1.3% (inactive) | –
COc1cc(Cl)cc(NC(=O)CCN2CCN(C)CC2)c1 | -1.61% (inactive) | –
O=C(NCCc1cccnc1)C1CCC(=O)N(CCc2cccc(F)c2)C1 (centres undefined) | -9.31% (inactive) | –
Cc1ccccc1C(=O)Nc1c2c(nn1C(C)(C)C)CS(=O)(=O)C2 | -5.2% (inactive) | –
C=C1C(=O)O[C@H]2C[C@H]1[C@@H](OC(C)=O)C/C(C)=C/CC/C(C)=C\CC[C@]2(C)O | -22.5% (inactive) | -2.46

SMILES | inhibition | inhibition [1] [%]
CC(=O)C12CCCCC1CC1C3CC(C)C4(O)CC(=O)CCC4(C)C3CCC12C (centres undefined) | -1.3% (inactive) | –
O=C(c1ccccc1NS(=O)(=O)c1ccccc1[N+](=O)[O-])N1CCOCC1 | -3.61% (inactive) | –
O=C(c1ccccc1NS(=O)(=O)c1ccccc1[N+](=O)[O-])N1CCCC1 | 5.25% (inactive) | –
O=C1NN(c2ccccc2)C(=O)/C1=C\c1ccc(-c2cc([N+](=O)[O-])ccc2O)o1 | -10.2% (inactive) | –
O=C1NN(c2ccccc2)C(=O)/C1=C/c1ccc(Sc2cccc3ccccc23)o1 | -6.2% (inactive) | –
O=Cc1ccc(-c2cccc(C(=O)O)c2)o1 | 0.72% (inactive) | –
O=C1NN(c2ccccc2)C(=O)/C1=C/c1ccc(Sc2ccc(Cl)cc2)o1 | 29.5% (inactive) | –
CCc1cc(=O)oc2c3c(cc(OCC(=O)NCCCC(=O)O)c12)OC(C)(C)CC3 | -5.29% (inactive) | –
Cc1cc(C)n2nc(SCC(=O)N3CCCCC3C)nc2n1 (centres undefined) | 3.69% (inactive) | –
CCC1(C2=CCCCC2)C(=O)NC(=O)N=C1N (centres undefined) | 1.17% (inactive) | –
C[C@H](NC(=O)c1nc[nH]c1C(=O)NCCCCCN)C(=O)OCc1ccccc1 | 1.59% (inactive) | –
O=C(COC(=O)c1ccc(-c2cnc3ccccc3n2)cc1)c1ccccc1 | 5.84% (inactive) | –
Nc1cccc2nsnc12 | 12.4% (inactive) | –
COc1ccc(-n2nc3cc(N)c(Br)cc3n2)cc1 | 2.38% (inactive) | –
CCOC(=O)C1C(C(=O)Nc2cccc(C(F)(F)F)c2)C1C(=O)NC(C)C (centres undefined) | -1.46% (inactive) | –
O=C(Nc1c[nH]c(=O)[nH]c1=O)c1cccc([N+](=O)[O-])c1 | -9.65% (inactive) | –
COC(=O)c1sc(-c2ccccc2)cc1NC(=O)c1ccccc1 | -1.45% (inactive) | –
COC(=O)c1sc(-c2ccc(Cl)cc2)cc1NC(=O)/C=C/C(=O)O | 16.1% (inactive) | –
COC(=O)c1sc(-c2ccc(C(C)(C)C)cc2)cc1NC(=O)CSCC(=O)O | 3.13% (inactive) | –
COC(=O)c1sc(-c2ccc(Cl)cc2)cc1NC(=O)c1ccccc1C(=O)O | 15.7% (inactive) | –
